# According to PubChem BioAssay AID1117319 (Southern Research Institute, 2015):
# About 1,500 (0.58%) of roughly 260,000 compounds were called active. Roughly 5% stayed inconclusive and do not appear here.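 The calls were made as follows: active = inhibition above a set limit at one or more doses, reproduced on every date tested; inconclusive = results disagree between test dates, or hit never tested in dose response; inactive = the rest.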 The list is a sample of the results. Entries with a potency or affinity are not part of this list.
# Target: Virion infectivity factor (Human immunodeficiency virus type 1 group M subtype B (isolate BH10)) + Virion infectivity factor (Human immunodeficiency virus type 1 group M subtype B (isolate BRU/LAI)) + Virion infectivity factor (Human immunodeficiency virus type 1 group M subtype B (isolate PCV12)) + Virion infectivity factor (Human immunodeficiency virus type 1 group M subtype B (isolate HXB2)) + DNA dC->dU-editing enzyme APOBEC-3G (Homo sapiens) (UniProt P69720+P69721+P69722+P69723+Q9HC16)
# Assay: inhibitors of Vif binding to APOBEC3G peptide, primary screen, biochemical, TR-FRET, GST-Vif 1-94, biotin-A3G peptide, dose response retest (AID 1117319);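 also: Vif residues 1-94 fused to GST binding biotinylated APOBEC3G peptide 110-148; 0% = full assay without inhibitor and 100% = GST in place of GST-Vif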
# Settings: hits give high values
row,SMILES,inhibition
1,CC1(C)Cc2ccccc2C2CC(O)C(=O)N21 (configuration not stated),4.18% (inactive)
2,CC(=O)N1Cc2ccccc2C(C)CC12CCCC2 (configuration not stated),-6.77% (inactive)
3,NC(=O)c1ccc[n+](Cc2ccc(-c3ccccc3)cc2)c1,8.95% (inactive)
4,Cc1ccc(CN2C(=O)c3ccccc3NC2c2cc(Br)ccc2O)cc1 (configuration not stated),-3.39% (inactive)
5,CCCCCCCCOC(=O)c1cc([N+](=O)[O-])c(Sc2ncnc3nc[nH]c23)c([N+](=O)[O-])c1,29.5% (inactive)
6,CCOC(=O)C(C)(C)Sc1ncnc2nc[nH]c12,-1.07% (inactive)
7,CCn1c(SCC(=O)NCCc2ccccc2)nc2sc3c(c2c1=O)CCN(C)C3,14.3% (inactive)
8,COc1ccccc1CCc1nnc(CCC(=O)NCC[C@@H]2C[C@@H]3C=C[C@H]2C3)o1,2.31% (inactive)
9,O=C(c1ccco1)N1CCN(Cc2cc(=O)c(OCc3ccccc3Cl)co2)CC1,-9.22% (inactive)
10,N#CC(C#N)=C1C=C2C=C(N3CCCCCC3)CCC2CC1 (configuration not stated),8.28% (inactive)
11,N#CC1=C(N)C2=CCCC[C@H]2[C@H](c2ccc(Br)cc2)C1(C#N)C#N,4.38% (inactive)
12,Cc1nc(C(=O)O)nn1-c1cc(Cl)ccc1Cl,2.06% (inactive)
13,Cc1cccc(N(C(=O)CNC(=O)c2ccco2)C(C(=O)NC2CCCC2)c2cccnc2)c1 (configuration not stated),-6.56% (inactive)
14,CN(C)S(=O)(=O)c1cccc(NC(=O)CSc2nncn2-c2ccccc2)c1,1.63% (inactive)
15,COc1cc([C@H]2[C@@H]3CCCC[C@]3(O)CCN2Cc2ccccc2F)ccc1O,4.71% (inactive)
16,O=C(CN1CC(=O)Oc2ccccc21)OCC(=O)c1cccc(Br)c1,20.7% (inactive)
17,O=c1cc(O)c(-c2ccccc2Cl)c(Cl)[nH]1,-2.11% (inactive)
18,O=c1cc(-c2ccccc2)c2c([nH]1)CCCC2,-2.63% (inactive)
19,CC(c1ccccc1)n1c(SCC(=O)Nc2ccccc2)n[nH]c1=O (configuration not stated),-10.8% (inactive)
20,CCN(CC)c1ccc(C2Nc3cccc4cccc(c34)N2)c(O)c1,6.26% (inactive)
21,Oc1ccccc1C1Nc2cccc3cccc(c23)N1,20% (inactive)
22,Cc1csc2cc(-c3cccc([N+](=O)[O-])c3)c(-c3cccc([N+](=O)[O-])c3)c[n+]12,1.42% (inactive)
23,Cc1ccc(-c2cc3cccc[n+]3cc2-c2ccc(C)cc2)cc1,10.5% (inactive)
24,Cn1nccc1C(=O)Nc1ccc2c(c1)OCO2,-8.05% (inactive)
25,O=C(CSc1nnc2scc(-c3ccc(Cl)cc3)n12)NCc1ccc2c(c1)OCO2,31.6% (inactive)
26,Cc1c(NC(=O)CN2CCN(c3ccc(F)cc3)CC2)c(=O)n(-c2ccccc2)n1C,-4.9% (inactive)
27,Cc1c(NC(=O)CN2CCN(c3ccccc3)CC2)c(=O)n(-c2ccccc2)n1C,2.33% (inactive)
